Assay results reported in PubChem BioAssay (Tox21).
Unmarked numbers belong to inactive results. Inconclusive results are not listed. Entries that show only a call come without a potency. The source made the active and inactive calls. Unless noted, the call rests on the fitted dose curve.

Key:
[1] = Nuclear factor erythroid 2-related factor 2/antioxidant responsive element (Nrf2/ARE) small molecule agonists: luciferase reporter gene qHTS assay in human keratinocytes (AID 1919969); further: nearly all actives have a fitted effect of over 35% in size; further: potency means the concentration at half of the fitted maximal effect
[2] = target: Gonadotropin-releasing hormone receptor (Homo sapiens) (UniProt P30968); assay: Human gonadotropin-releasing hormone receptor (GnRHR) small molecule agonists, calcium flux assay in GnRHR-HEK293 cells (AID 1920063); further: nearly all actives have a fitted effect of over 35% in size
Procedure, shortened: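 We seeded human GnRHR-expressing HEK293 cells for 18 hours, loaded them with calcium dye for an hour at 37 C, added test compounds, and recorded fluorescence intensity kinetically for three minutes.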

[3] = target: KiSS-1 receptor (Homo sapiens) (UniProt Q969F8); assay: Human kisspeptin (KISS1R) small molecule agonists, calcium flux assay in KISS1R-HEK293 cells (AID 1920064; active means well fitted activation curve with a large enough effect in the repeat runs)
Procedure, shortened: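 Kinetic calcium assay, 1 s sampling over 3 min at Ex/Em 480/540, in HEK293 cells engineered with human KISS1R; compounds delivered in DMSO after 1 h dye loading.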

[4] = p53 small molecule agonists, cell-based qHTS assay with rat liver microsomes (AID 1963578)
Procedure, shortened: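 With rat liver microsomes and NADPH present (0.5 mg/mL final each), p53RE-bla cells are treated with compound for 16 h at 37 C. LiveBLAzer detection mixture is then applied for 2 h at room temperature in the dark.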

[5] = p53 small molecule agonists, cell-based qHTS assay: qHTS cell viability counter screen (AID 1963581); further: nearly all actives have a fitted effect of over 45% in size
Procedure, shortened: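 Following 5 h attachment, HCT-116 p53RE-bla cells took up compound for 16 h at 37 C; the reporter was read with B/G FRET substrate (2 h RT), and viability then via CellTiter-Glo ATP luminescence.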

[6] = p53 small molecule agonists, cell-based qHTS assay (AID 1963582; active means well fitted activation curve with a large enough effect in the signal ratio in the repeat runs, not every such curve was filed as active; the % refers to the signal ratio)
Procedure, shortened: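 In this cell-based concentration-response screen, a p53 response element drives beta-lactamase; cells received DMSO-borne compounds after 5 h culture and were incubated a further 16 h before FRET substrate development.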

[7] = target: 5-hydroxytryptamine receptor 2A (Homo sapiens) (UniProt P28223); assay: 5-hydroxytryptamine receptor 2A (HTR2A) small molecule antagonists, cell-based qHTS assay (AID 1963586); further: nearly all actives have a fitted effect of over 45% in size
Procedure, shortened: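 Antagonist-mode intracellular calcium assay: DOI (4 nM) added after 5 min compound pre-incubation at room temperature to dye-loaded HTR2A-CHO cells. Fluorescence followed for 3 min, sampled every second.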

[8] = target: 5-hydroxytryptamine receptor 2A (Homo sapiens) (UniProt P28223); assay: 5-hydroxytryptamine receptor 2A (HTR2A) small molecule agonists, cell-based qHTS assay (AID 1963587); further: nearly all actives have a fitted effect of over 30% in size
Procedure, shortened: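 Kinetic calcium-flux fluorescence (2 min, 1 sec intervals) after compound addition in agonist mode. HTR2A-CHO cells were cultured 18 h, then dye-loaded 1 h at 37 C.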

[9] = target: Muscarinic acetylcholine receptor M1 (Homo sapiens) (UniProt P11229); assay: Cholinergic receptor muscarinic 1 (CHRM1) small molecule antagonists, cell-based qHTS assay (AID 1963588); further: nearly all actives have a fitted effect of over 40% in size
Procedure, shortened: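 CHRM1-CHO calcium-flux assay, antagonist mode. Cells were seeded 18 h, dye-loaded 1 h at 37 C and given compound for 5 min at RT, then acetylcholine was added at 50nM. FDSS fluorescence was read 3 min; 15 concentrations, three runs.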

[10] = target: Muscarinic acetylcholine receptor M1 (Homo sapiens) (UniProt P11229); assay: Cholinergic receptor muscarinic 1 (CHRM1) small molecule agonists, cell-based qHTS assay (AID 1963589); further: nearly all actives have a fitted effect of over 35% in size
Procedure, shortened: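 Measures agonist-induced intracellular calcium rise. Stable human CHRM1 CHO line, 1 h dye load at 37 C, compounds from DMSO, kinetic fluorescence read.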

[11] = cAMP Responsive Elements (CRE) small molecule antagonists, cell-based qHTS assay (AID 1963591; active means well fitted inhibition curve with a large enough effect in the signal ratio in the repeat runs, not every such curve was filed as active; the % refers to the signal ratio)
Procedure, shortened: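 HEK293T cells carrying a CRE-driven beta-lactamase reporter receive compound and NKH477 (0.25 uM final) for 3 h. Fluorescence from LiveBLAzer B/G FRET substrate is read after 2 h at room temperature.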

[12] = target: Beta-2 adrenergic receptor (Homo sapiens) (UniProt P07550); assay: Adrenergic beta2 receptor (ADRB2) small molecule antagonists, cell-based qHTS assay (AID 1963592); further: series mostly up to about 92 µM; nearly all actives have a fitted effect of over 50% in size
Procedure, shortened: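 Cells (CHO, stable ADRB2 overexpression) incubated 18-20hr at 37C; compounds added from DMSO; agonist mix (1nM isoproterenol, 100uM IBMX, 25uM Ro-20-1724) added; 0.5hr RT; d2-cAMP and anti-cAMP-cryptate added; 1hr RT; 665/615 nm read.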

[13] = target: D(2) dopamine receptor (Homo sapiens) (UniProt P14416); assay: Dopamine D2 receptor (DRD2) small molecule agonists, cell-based qHTS assay (AID 1963594); further: nearly all actives have a fitted effect of over 35% in size
Procedure, shortened: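 cAMP accumulation in DRD2-HEK293 cells measured by HTRF after 1 h detection; compounds added 10 min before NKH477 (200nM […]) forskolin-analogue stimulation, 30 min at room temperature, with Ro20-1724 present at 0.1 mM final.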

[14] = target: D(2) dopamine receptor (Homo sapiens) (UniProt P14416); assay: Dopamine D2 receptor (DRD2) small molecule antagonists, cell-based qHTS assay (AID 1963595; active means well fitted inhibition curve with a large enough effect in the signal ratio in the repeat runs, with a control signal flat; the % refers to the signal ratio)
Procedure, shortened: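 Human DRD2 antagonist qHTS measuring cAMP by HTRF. The cells are exposed to compound for 10 min, then to NKH477 (200 nM) and quinpirole (12 nM) for 30 min at RT, with Ro20-1724 (0.1 mM) present throughout.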

[15] = p53 small molecule agonists, cell-based qHTS assay with human liver microsomes (AID 1963577);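 further: p53 response element beta-lactamase reporter cells with liver microsomes plus NADPH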
Procedure, shortened: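 16 h, 37 C exposure of p53RE-bla cells to compounds with human liver microsomes and NADPH (0.5 mg/mL final each); detection via LiveBLAzer mixture, 2 h dark at room temperature.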

[16] = p53 small molecule agonists, cell-based qHTS assay with human liver microsomes: qHTS cell viability counter screen (AID 1963579); further: nearly all actives have a fitted effect of over 45% in size
Procedure, shortened: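 In this multiplexed counter screen, the reporter plates were subsequently treated with CellTiter-Glo so that cell viability, reflected by luminescence, could be recorded for p53RE-bla cells dosed 16 h with compounds under microsomal activation (HLM and NADPH).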

[17] = p53 small molecule agonists, cell-based qHTS assay with rat liver microsomes: qHTS cell viability counter screen (AID 1963580); further: nearly all actives have a fitted effect of over 45% in size
Procedure, shortened: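 HCT-116 p53RE-bla, 4,000 cells/well, 5 h pre-incubation; cpd + rat liver microsomes 0.5 mg/mL + NADPH 0.5 mg/mL (final); 16 h, 37 C; CellTiter-Glo, 30 min RT; luminescence.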

[18] = target: Beta-2 adrenergic receptor (Homo sapiens) (UniProt P07550); assay: Adrenergic beta2 receptor (ADRB2) small molecule agonists, cell-based qHTS assay (AID 1963593);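 further: CHO cells stably overexpressing human ADRB2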
Procedure, shortened: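 CHO cells stably over-expressing ADRB2 were plated overnight at 37C, then dosed with compounds plus a stimulation mix containing 100uM IBMX and 25uM Ro-20-1724 for 0.5hr at room temperature. cAMP was measured by HTRF competition, 1hr.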

[19] = cAMP Responsive Elements (CRE) small molecule agonists, cell-based qHTS assay (AID 1963590)
Procedure, shortened: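 A CRE-responsive beta-lactamase reporter in HEK 293T cells was used. Treatment ran 3 h at 37 C; detection used LiveBLAzer B/G FRET substrate for 2 h at room temperature.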

[20] = G protein-coupled receptor (GPCR) small molecule agonists, calcium flux assay: HEK293 wild type cell line counter screen (AID 1920065)
Procedure, shortened: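 Calcium-sensitive dye, loaded 1 h at 37 C into cells cultured 18 h, reports compound-evoked calcium release as fluorescence (Ex/Em 480/540), measured over 3 min. Agonist mode; 15-point titrations, triplicate.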

Sequence of D(2) dopamine receptor (Homo sapiens) (P14416 whole entry, looked up): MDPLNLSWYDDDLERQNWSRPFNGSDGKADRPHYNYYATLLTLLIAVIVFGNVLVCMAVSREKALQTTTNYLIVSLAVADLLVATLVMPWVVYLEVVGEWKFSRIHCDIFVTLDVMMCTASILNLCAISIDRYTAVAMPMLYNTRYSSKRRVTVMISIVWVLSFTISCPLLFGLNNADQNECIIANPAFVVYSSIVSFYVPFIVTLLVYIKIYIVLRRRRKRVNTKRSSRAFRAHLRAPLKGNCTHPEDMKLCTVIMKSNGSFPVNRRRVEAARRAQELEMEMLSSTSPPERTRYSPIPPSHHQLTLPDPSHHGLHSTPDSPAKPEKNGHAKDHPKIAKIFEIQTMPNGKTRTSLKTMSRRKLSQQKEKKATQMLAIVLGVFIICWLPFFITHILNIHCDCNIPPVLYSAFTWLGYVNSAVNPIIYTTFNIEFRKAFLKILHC
Sequence of KiSS-1 receptor (Homo sapiens) (Q969F8 whole entry, looked up): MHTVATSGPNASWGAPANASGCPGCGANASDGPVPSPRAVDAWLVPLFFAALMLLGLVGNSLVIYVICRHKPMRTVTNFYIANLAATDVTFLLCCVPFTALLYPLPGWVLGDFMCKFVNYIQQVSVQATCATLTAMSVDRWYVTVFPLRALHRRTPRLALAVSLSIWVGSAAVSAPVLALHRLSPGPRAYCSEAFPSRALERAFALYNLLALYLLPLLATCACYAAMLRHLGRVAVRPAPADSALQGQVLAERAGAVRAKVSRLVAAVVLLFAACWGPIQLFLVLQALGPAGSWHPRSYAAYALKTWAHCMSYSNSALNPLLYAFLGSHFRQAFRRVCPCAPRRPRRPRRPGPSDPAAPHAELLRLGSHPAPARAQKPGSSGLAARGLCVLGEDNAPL
Sequence of 5-hydroxytryptamine receptor 2A (Homo sapiens) (P28223 whole entry, looked up): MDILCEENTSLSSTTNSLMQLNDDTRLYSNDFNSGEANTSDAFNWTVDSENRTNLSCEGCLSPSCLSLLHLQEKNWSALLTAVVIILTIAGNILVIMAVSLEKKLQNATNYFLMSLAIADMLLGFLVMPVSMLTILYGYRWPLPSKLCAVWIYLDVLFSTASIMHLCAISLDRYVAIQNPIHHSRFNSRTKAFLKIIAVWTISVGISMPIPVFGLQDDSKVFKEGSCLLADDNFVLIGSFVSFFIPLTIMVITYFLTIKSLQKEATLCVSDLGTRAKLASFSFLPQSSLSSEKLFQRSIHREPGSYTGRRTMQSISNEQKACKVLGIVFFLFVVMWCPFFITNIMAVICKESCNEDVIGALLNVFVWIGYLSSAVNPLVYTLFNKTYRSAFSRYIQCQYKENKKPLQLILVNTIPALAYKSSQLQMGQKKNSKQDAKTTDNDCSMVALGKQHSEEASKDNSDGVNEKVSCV
Sequence of Beta-2 adrenergic receptor (Homo sapiens) (P07550 whole entry, looked up): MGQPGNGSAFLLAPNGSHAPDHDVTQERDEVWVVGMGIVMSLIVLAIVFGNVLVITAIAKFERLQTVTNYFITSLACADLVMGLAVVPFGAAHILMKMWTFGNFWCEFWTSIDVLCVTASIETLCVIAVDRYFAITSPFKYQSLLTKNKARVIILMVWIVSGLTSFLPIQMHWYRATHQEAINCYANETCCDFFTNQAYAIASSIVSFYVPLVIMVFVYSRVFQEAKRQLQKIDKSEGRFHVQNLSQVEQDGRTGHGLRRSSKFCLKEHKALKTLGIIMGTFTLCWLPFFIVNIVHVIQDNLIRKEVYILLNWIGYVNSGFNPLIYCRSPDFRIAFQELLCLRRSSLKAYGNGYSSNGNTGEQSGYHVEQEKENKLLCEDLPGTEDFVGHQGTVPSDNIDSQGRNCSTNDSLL
Sequence of Gonadotropin-releasing hormone receptor (Homo sapiens) (P30968 whole entry, looked up): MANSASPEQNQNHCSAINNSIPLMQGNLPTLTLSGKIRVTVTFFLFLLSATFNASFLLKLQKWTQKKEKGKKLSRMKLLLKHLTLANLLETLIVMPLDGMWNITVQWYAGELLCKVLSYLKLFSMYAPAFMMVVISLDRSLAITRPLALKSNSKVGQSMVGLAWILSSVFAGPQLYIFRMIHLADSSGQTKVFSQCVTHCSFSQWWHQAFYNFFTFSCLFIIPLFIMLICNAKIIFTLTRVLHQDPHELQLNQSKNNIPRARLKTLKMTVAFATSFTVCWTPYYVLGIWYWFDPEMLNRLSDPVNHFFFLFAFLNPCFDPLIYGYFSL
Sequence of Muscarinic acetylcholine receptor M1 (Homo sapiens) (P11229 whole entry, looked up): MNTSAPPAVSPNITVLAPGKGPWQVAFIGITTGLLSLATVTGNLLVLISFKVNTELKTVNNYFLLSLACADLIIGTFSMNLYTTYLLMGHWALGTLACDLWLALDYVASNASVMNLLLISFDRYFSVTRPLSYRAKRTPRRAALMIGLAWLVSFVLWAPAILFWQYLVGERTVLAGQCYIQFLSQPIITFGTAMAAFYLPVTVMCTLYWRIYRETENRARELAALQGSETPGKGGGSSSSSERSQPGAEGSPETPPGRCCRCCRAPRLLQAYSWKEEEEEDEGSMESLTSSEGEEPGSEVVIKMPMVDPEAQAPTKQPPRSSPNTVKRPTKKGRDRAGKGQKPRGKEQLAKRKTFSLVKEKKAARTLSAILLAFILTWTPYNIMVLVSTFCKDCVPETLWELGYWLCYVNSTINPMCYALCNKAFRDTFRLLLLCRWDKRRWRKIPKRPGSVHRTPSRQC

SMILES	Potency [1]	Potency [2]	outcome [3]	Potency [4]	Potency [5]	Potency [6]	Potency [7]	Potency [8]	Potency [9]	Potency [10]	Potency [11]	Potency [12]	Potency [13]	Potency [14]	Potency [15]	Potency [16]	Potency [17]	Potency [18]	Potency [19]	outcome [20]
CCOC(=O)CC#N	inactive	inactive	inactive	inactive	inactive	inactive	inactive	inactive	inactive	inactive	inactive	inactive	inactive	inactive						
Oc1ccc(Cl)c2cccnc12	668 nM (active)	inactive	inactive	inactive	inactive	inactive	inactive	inactive	inactive	inactive		inactive	inactive	inactive	inactive	inactive	inactive	inactive		
CCCCc1nc(Cl)c(CO)n1Cc1ccc(-c2ccccc2-c2nn[nH]n2)cc1	inactive	inactive	inactive	inactive	inactive								inactive	inactive	inactive	inactive	inactive		inactive	
CCN(CC)CCOC(=O)C1(c2ccccc2)CCCC1	inactive		inactive	inactive	inactive	inactive		inactive		inactive	inactive	inactive	inactive		inactive	inactive	inactive	inactive		inactive
On1nnc2ccccc21	inactive	inactive	inactive	inactive	inactive		inactive		inactive	inactive	inactive	inactive	inactive	inactive		inactive	inactive		inactive	inactive
O=Cc1c(Cl)cccc1Cl	inactive	inactive	inactive	inactive	inactive	inactive	inactive		inactive	inactive	inactive	inactive	inactive	inactive	inactive	inactive	inactive		inactive	
O=P(O)(O)C(O)(Cc1cccnc1)P(=O)(O)O		inactive	inactive	inactive	inactive	inactive					inactive	inactive	inactive	inactive	inactive	inactive	inactive		inactive	inactive
COc1ccc(CCN(C)CCCC(C#N)(c2cc(OC)c(OC)c(OC)c2)C(C)C)cc1OC (stereo not given)		inactive	inactive	inactive	inactive	inactive				inactive		inactive		inactive	inactive	inactive	inactive		inactive	inactive
CCCC(=O)C(CC)Sc1ccoc1C (stereo not given)	inactive		inactive	inactive	inactive	inactive	inactive	inactive	inactive	inactive	inactive	inactive	inactive	inactive	inactive	inactive	inactive		inactive	inactive
